Screens deposited in PubChem by National Center for Advancing Translational Sciences (NCATS).
p53 reactivation: mutant p53 re-activation in reporter cells. H1299 p53-A138V BP100-luciferase reporter, luminescence, 24 h. Potency, µM (series often up to 92.2 µM), for inactives: top-dose activity change, positive = activation, hits mostly activators. hit rate 0.063% among 320,000; note: % of control where 0% means no effect; nearly all actives have a fitted effect of over 45% in size
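H1299 (p53-null), stable ts p53-A138V + BP100-Luc; 1000 cells/well, Opti-MEM/10% FBS; cpd 4 pt, 1:5; 24 h, 37 deg C, 5% CO2; detection reagent 10 min RT; luminescence.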
SMN2 splice enh: increases expression of the SMN2 splice variant. HEK293 SMN2-luciferase splicing reporter, luminescence, 30-36 h. Potency, µM (top dose mostly 46.1 µM), without a hit: top-dose activity change, positive = activation, actives largely listed as activators. hit rate 2.8% among 210,000. AID 1458; note: % of control where 0% means no effect; nearly all actives have a fitted effect of over 55% in size
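HEK293 cells carry an SMN2 minigene-luciferase reporter in which exon 7 inclusion puts luciferase in frame. Cells were seeded at 2000 cells/well, attached for 10-12 hours, then exposed to compounds for 30-36 hours at 37C before ONE-Glo luminescence.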
FLuc counter: firefly luciferase modulation, counter-screen for miR-21 project | purified FLuc, Km substrates, luminescence inhibition | AID 588342 | Potency, µM (doses to about 57.5 µM), for inactives: at the highest dose activity change, negative = inhibition, actives largely listed as inhibitors | hit rate 6.9% among 360,000;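 note: plate controls were vehicle for no effect and reference inhibitor for full effect; nearly all actives have a fitted effect of over 55% in size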
Target sequence (P08659 whole entry, looked up): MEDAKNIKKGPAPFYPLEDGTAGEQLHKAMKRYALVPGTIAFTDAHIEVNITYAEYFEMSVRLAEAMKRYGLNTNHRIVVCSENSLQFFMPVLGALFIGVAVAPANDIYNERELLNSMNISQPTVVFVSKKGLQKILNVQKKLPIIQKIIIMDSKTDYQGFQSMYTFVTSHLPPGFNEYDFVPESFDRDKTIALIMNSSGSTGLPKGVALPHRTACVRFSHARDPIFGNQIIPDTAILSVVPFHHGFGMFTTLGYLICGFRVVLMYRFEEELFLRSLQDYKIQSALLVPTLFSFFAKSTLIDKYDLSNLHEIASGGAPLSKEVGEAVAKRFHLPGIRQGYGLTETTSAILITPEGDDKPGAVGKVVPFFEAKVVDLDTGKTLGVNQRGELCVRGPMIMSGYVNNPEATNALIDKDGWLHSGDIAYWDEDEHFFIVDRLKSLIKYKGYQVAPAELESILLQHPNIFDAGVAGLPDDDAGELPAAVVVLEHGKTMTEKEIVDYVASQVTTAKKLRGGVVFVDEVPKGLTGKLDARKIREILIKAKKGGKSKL
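Biochemical qHTS of compounds, final roughly 60 µM downward over six points, against 10 nM purified firefly luciferase using Km concentrations of substrates (10 uM D-luciferin, 10 uM ATP) in Tris acetate pH 7.5 buffer; luminescence output.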
NPC1 prom act: NPC1 promoter activation; hit rate 2.4% among 320,000; Potency, µM (top dose mostly 9.22 µM), for the others: top-dose activation, hits mostly activators; Huh7 NPC1 promoter luciferase reporter, 24 h; note: % of control where 0% means no effect; nearly all actives have a fitted effect of over 60% in size
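Stable NPC1-promoter luciferase Huh7 line; cpd (DMSO) 24 h, 37 °C, 5% CO2; Amplite luciferase reagent 10 min RT; luminescence readout. qHTS format.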
Rab9 promoter act: Rab9 promoter activation | hit rate 2.8% among 320,000 | Potency, µM (titrated, usually from 9.22 µM), inactives show top-dose activation, negative = inhibition, most hits filed as activators | Huh7 Rab9 promoter-luciferase reporter, luminescence, 24 h; note: % of control where 0% means no effect; nearly all actives have a fitted effect of over 60% in size
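Luminescence from Amplite-detected luciferase (10 minutes, ambient) reports Rab9 promoter activation. Before that, stable Rab9-luciferase Huh7 cells (1500/well, reduced-serum OP-MEM I plus 10% FBS) were exposed to compound for 24 hours at 37C.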
ELG1 genotox: genotoxicity induction in ELG1-luciferase HEK293T cells | hit rate 1.3% among 330,000 | HEK293T ELG1-luciferase reporter, luminescence, 16 h | Potency, µM (doses to about 46 µM), for inactives: top-dose activity change, positive = activation, usual class: activators; note: % of control where 0% means no effect; nearly all actives have a fitted effect of over 60% in size
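Cells (2,000/well) expressing the ELG1-luciferase fusion are dosed by pin tool and kept 16 hr at 37 °C, 5% CO2. Signal comes from ONE-Glo luciferase reagent after 30 min at room temperature.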
Active calls of the source: *; ? = inconclusive; nt = not tested or not shown; [ ] = another dose, or the depositor's remark. Hits are enriched below; roughly 7.4% of the tested compounds scored in any of these assays. Calls come from the whole dose curve; as a rule, active = well fitted curve in the direction sought with a large enough effect; inconclusive = small, poorly fitted or top-dose-only effect, or another doubt; inactive = no such curve, though single readings can be large; an effect the other way counts as inactive or inconclusive. Potency is the fitted concentration of half-maximal effect.

SMILES	p53 reactivation	SMN2 splice enh	FLuc counter	NPC1 prom act	Rab9 promoter act	ELG1 genotox
COc1cccc(-c2cc(N3C(=O)Nc4ccccc4N3O)n[nH]2)c1	10.7%	-5.6%	15.1µM*	3.8%	-2.6%	0.7%
COC(=O)C(Cc1ccc(OC(=O)c2ccccc2C)cc1)N1Cc2ccccc2C1=O (stereo not given)	?	?	-13.6%	?	?	-1.0%
COc1ccc(/C=C/C(=O)Nc2ccccc2C(=O)O)cc1OC	19.2%	-26.2%	0.151µM*	1.41µM*	0.891µM*	?
Cc1ccc(C(=O)COC(=O)CCCC(=O)Nc2cc(C(F)(F)F)ccc2Cl)cc1C	-3.3%	-8.5%	2.39µM*	-2.6%	-4.5%	0.5%
Cc1cccc2nc(CSc3nnc4ccccn34)cn12	nt	?	10.7µM*	nt	nt	nt
Clc1ccc(-c2nnc3ccccn23)cc1	-6.8%	9.7%	-1.5%	1.1%	-1.8%	4.8%
CN(c1ccc(C(=O)COC(=O)C2CC2)cc1)S(C)(=O)=O	35.5µM*	nt	nt	nt	nt	15.4%
O=C(N=C1N=C2C=CC=CN2Cc2ccccc21)c1ccc(S(=O)(=O)N2CCCC2)cc1	5.9%	nt	?	28.0%	15.1%	19.2%
COc1cc(C(=O)NNC(=O)c2nn(C)c(=O)c3ccccc23)cc(OC)c1OC	-3.9%	nt	nt	nt	nt	-0.4%
O=C(Nc1cccc([N+](=O)[O-])c1)c1ccn[nH]1	?	16.0%	-19.3%	?	?	-5.0%
O=C(Nc1ccc(Cl)cn1)c1ccc(Oc2ccccc2)cc1	nt	nt	3.38µM*	1.26µM*	2.24µM*	?
Cc1c(CCC(=O)N2CCC(C(=O)O)CC2)c(=O)oc2cc3oc4c(c3cc12)CCCC4	1.6%	nt	10.7µM*	0.3%	5.0%	0.0%
CN(C)S(=O)(=O)c1cccc(C(=O)N=C2N=C3C=CC(Cl)=CN3Cc3ccccc32)c1	16.6%	nt	16.9µM*	2.51µM*	3.55µM*	?
Cc1ccc(N/N=C/c2ccc3c(c2)OCCO3)cc1Cl	?	20µM*	23.9µM*	12.0%	3.7%	?
COc1ccc(C2=NOC(Cn3nc(-c4ccccc4)cc3C(=O)O)C2)cc1 (stereo not given)	2.7%	nt	4.78µM*	-0.2%	-5.5%	6.9%
O[C@@H]1[C@@H](OCc2ccccc2)OC[C@H](O)[C@@H]1O	nt	-1.8%[9.22 µM]	nt	nt	nt	nt
Cc1ccc(C)c(NC(=O)CSc2ncc3c(n2)-c2cc(Cl)ccc2N(Cc2ccccc2F)S3(=O)=O)c1	nt	nt	5.8%	nt	nt	nt
CCOC(=O)NC(=O)CSc1nc(C)cc(C)c1C#N	3.8%	111.9%	?	2.51µM*	1.58µM*	5.8µM*
O=C(COc1cccc2cccnc12)Nc1nccs1	?	?	12µM*	?	3.98µM*	?
N#Cc1ccc(OCC(=O)N2CCCC2=O)cc1	6.0%	nt	7.7%	-3.2%	-4.2%	-0.3%
Nc1ncc(Br)cc1N=Cc1ccccc1	?	12.6µM*	3.38µM*	20.8%	3.55µM*	?
Nc1nc2ccccc2n1/N=C/c1ccc2c(c1)OCO2	9.1%	nt	10.7µM*	2µM*	3.98µM*	?
COc1ccc([C@@H]2CC(=O)c3c(O)cc(O[C@H]4O[C@@H](CO[C@H]5O[C@@H](C)[C@@H](O)[C@@H](O)[C@@H]5O)[C@@H](O)[C@@H](O)[C@@H]4O)cc3O2)cc1O	nt	3.1%[20.6 µM]	nt	nt	nt	nt
CCc1ccc(-c2cn3nc(-c4ccccc4)cnc3n2)cc1	11.7%	nt	-18.8%	?	2µM*	12.2%
CCOc1ccc(N(CC(=O)NC2CC2)S(=O)(=O)c2ccc(C)cc2)cc1	-0.9%	nt	1.6%	-0.4%	-2.6%	-8.8%
O=C(CCCN1C(=O)/C(=C\c2ccco2)SC1=S)Nc1ccc2ccccc2c1	?	264.6%	-0.7%	4.0%	0.0%	0.0%
CC(C)(NC(=O)c1cc(Cl)c2ccccc2c1O)C(=O)O	14.9%	nt	?	3.1%	1.7%	0.2%
COc1cccc(/C=N/Nc2ccc(C(=O)O)cc2)c1O	-10.4%	-81.7%	0.19µM*	-39.4%	-34.8%	-19.1%
Nc1ccc(Cc2ccc(N)c(O)c2)cc1O	2.4%	4.7%	19µM*	-0.1%	?	-13.0%
COCc1nnc(NC(=O)COc2ccc3c(c2)OCO3)s1	12.5%	nt	-12.3%	-3.2%	-4.9%	12.1%
